Consider 40 compounds from PubChem BioAssay (NCATS).

Inconclusive results are not listed. A number with no mark means an inactive call. Calls of active or inactive are those of the source. Calls follow the shape of the dose curve; as a rule, active = well fitted cell-killing curve with a large enough effect; inconclusive = small, poorly fitted or top-dose-only effect, or effect the other way; inactive = no such curve, though single readings can be large or run the other way.
Potency is read from the fitted curve at half-maximal effect.

The nature of the test: Quantitative High-Throughput drug screen in 47 multiple myeloma cell lines against the NCATS MIPE library collection: ARD_JJKsccE7 cell viability assay (AID 1918929). As to conditions: ARD myeloma cell line viability, CellTiter-Glo, 48 h; series mostly up to 45.8 µM; viability: at the top concentration. From the text:
PI: Beverly A. Mock Ph.D.
Laboratory of Cancer Biology and Genetics,
Center for Cancer Research, National Cancer Institute,
National Institute of Health, Bethesda, Maryland
Drug resistance and disease progression are common in multiple myeloma (MM) patients, underscoring the need for new therapeutic combinations. […] We hypothesized that effective combinations would reduce MYC expression and enhance p16 activity. […] These preclinical data identify potentially useful drug combinations for evaluation in drug-resistant MM and reveal potential mechanisms of combined drug sensitivity.
Described herein is the primary MIPE qHTS used to cherrypick compounds. Validated compounds were then further tested for potential synergistic activiy.
[1] Peat TJ, Gaikwad SM, Dubois W, Gyabaah-Kessie N, Zhang S, Gorjifard S, Phyo Z, Andres M, Hughitt VK, Simpson RM, Miller MA, Girvin AT, Taylor A, Williams D, D'Antonio N, Zhang Y, Rajagopalan A, Flietner E, Wilson K, Zhang X, Shinn P, Klumpp-Thomas C, McKnight C, Itkin Z, Chen L, Kazandijian D, Zhang J, Michalowski AM, Simmons JK, Keats J, Thomas CJ, Mock BA. Drug combinations identified by high-throughput screening promote cell cycle transition and upregulate Smad pathways in myeloma. Cancer Lett. 2023 Aug 1;568:216284. doi: 10.1016/j.canlet.2023.216284. Epub 2023 Jun 24. PMID: 37356470; PMCID: PMC10408729.
SEQUENCE No. (e.g., 1, 2, 3, etc.); […] (e.g., Cells, Incubation, Reagent, etc.); VALUE and DESCRIPTION.
1; Cells; 5 uL; white, solid bottom 1536-well Greiner assay plate.
2; Compounds; 23 nL; Kalypsis pin tool (Wako USA) equipped with a 1536-well pin head to transfer to the assay plates.
3; Incubation; 48 hours; 37C incubation.
4; Reagent;5uL; CellTiter Glo (Promega).
5; Detector; 425V; Luminescence; Viewlux PerkinElmer.
NOTES (numbers refer to Sequence numbers above)
1. The cell-based screening methods employed in this study were like those previously published. Briefly, the corresponding myeloma cell lines were screened in 1,536-well plates with 500 cells, 5-uL per well for inhibition of cell viability (assessed by measuring ATP levels with CellTiterGlo).
2. NCATS MIPE 4.0 library of approved and investigational drugs were added using the Kalypsis pin tool. Wells treated with DMSO only for 100% viability and media only wells for 0% viability were used as controls.
3. The assay plates were covered and incubated for 48 hours in a 37C, 5% CO2 incubator with controlled humidity.
4. After 48 hours, CellTilter-GloTM luminescent substrate mix (Promega) reagent was added to the assay plate and plates we incubated for 5 min at room temperature.
5. Signal was measured as median relative luminescence units on a ViewLux (PerkinElmer) multiplate reader.
[1] Heske CM, Davis MI, Baumgart JT, Wilson K, Gormally MV, Chen L, Zhang X, Ceribelli M, Duveau DY, Guha R, Ferrer M, Arnaldez FI, Ji J, Tran HL, Zhang Y, Mendoza A, Helman LJ, Thomas CJ. Matrix Screen Identifies Synergistic Combination of PARP Inhibitors and Nicotinamide Phosphoribosyltransferase (NAMPT) Inhibitors in Ewing Sarcoma. Clin Cancer Res. 2017 Dec 1;23(23):7301-7311. doi: 10.1158/1078-0432.CCR-17-1121. Epub 2017 Sep 12. PMID: 28899971; PMCID: PMC6636827.
(In general: In ATP-based viability assays light output follows the ATP content of the culture.)
The term viability denotes a read-out of living cells in per cent, often relative to untreated cells. Turning to `CC1=NN(c2ccccc2)C(=O)C1`, the “viability” value is 109%.
As for `CC(C)(C)NC(=O)[C@H]1CC[C@H]2[C@@H]3CC[C@H]4NC(=O)C=C[C@]4(C)[C@H]3CC[C@]12C`, the Potency was 20.9 µM (active).
For `CCOC(=O)[C@H](CCc1ccccc1)N[C@H]1CS[C@H](c2cccs2)CN(CC(=O)O)C1=O`, the Potency is 1.66 µM (active).
`CC(=O)[C@H]1CC[C@H]2[C@@H]3CC=C4C[C@@H](O)CC[C@]4(C)[C@H]3CC[C@]12C`: the “viability” value was 113%.
For the compound `NC(=O)c1cccnc1`, the “viability” value was 103%.
For `CN(Cc1cc(Br)cc(Br)c1N)C1CCCCC1`, the “viability” value is 105%.
As to `COC(=O)Nc1nc2ccc(Sc3ccccc3)cc2[nH]1`, the Potency is 1.32 µM (active).
Consider `CCOCC(O)COc1ccc(NC(=O)CC[S+](C)C)cc1` (stereo not given), for which the “viability” value was 97.3%.
Regarding `CCOC(=O)[C@H](CCc1ccccc1)N[C@H]1CCc2ccccc2N(CC(=O)O)C1=O`, the Potency was 18.7 µM (active).
`CN1CCN(c2c(F)cc3c(=O)c(C(=O)O)cn4c3c2OCN4C)CC1`: the “viability” value was 140%.
Still for that read-out and setting: then `Cc1onc(-c2ccccc2Cl)c1C(=O)N[C@@H]1C(=O)N2[C@@H]1SC(C)(C)[C@@H]2C(=O)O`, with 121%.
Consider `CC(C)(C)C(=O)OCOP(=O)(COCCn1cnc2c(N)ncnc21)OCOC(=O)C(C)(C)C`, for which the Potency is 5.9 µM (active).
As for `CC(=O)Oc1ccccc1C(=O)Nc1ncc([N+](=O)[O-])s1`, the Potency was 21.5 µM (active).
As for `CC(C)NCC(O)c1ccc(NS(C)(=O)=O)cc1` (stereo not given), the “viability” value was 126%.
For `CC(C)C[C@H](NC(=O)[C@H](CCc1ccccc1)NC(=O)CN1CCOCC1)C(=O)N[C@@H](Cc1ccccc1)C(=O)N[C@@H](CC(C)C)C(=O)[C@@]1(C)CO1`, the Potency is 0.001 µM (active).
Regarding `COc1c(N2CCNC(C)C2)c(F)cc2c(=O)c(C(=O)O)cn(C3CC3)c12` (stereo not given), the “viability” value is 94.1%.
With `COc1ncnc(NS(=O)(=O)c2ccc(N)cc2)c1OC`, the “viability” value was 107%.
With `CN(C)c1ccc(C(=C2C=CC(=[N+](C)C)C=C2)c2ccc(N(C)C)cc2)cc1`, the Potency was 0.526 µM (active).
On to `Cn1nnc2c(C(N)=O)ncn2c1=O`, for which the “viability” value is 123%.
As to `NC1(c2ccc(-c3nc4ccn5c(=O)[nH]nc5c4cc3-c3ccccc3)cc2)CCC1`, the Potency was 0.296 µM (active).
Take `CC(C)OC(=O)OCOP(=O)(CO[C@H](C)Cn1cnc2c(N)ncnc21)OCOC(=O)OC(C)C`: the Potency was 23.5 µM (active).
In the case of `Nc1nc(=S)c2[nH]cnc2[nH]1`, the “viability” value is 160%.
Same read-out and setting: then `N[C@@H](C(=O)N[C@@H]1C(=O)N2C(C(=O)O)=C(Cl)CS[C@H]12)c1ccccc1`, with 95.5%; and `COc1cc(NS(=O)(=O)c2ccc(N)cc2)nc(OC)n1`, with 110%.
Same read-out and setting: then `NC(=O)N1c2ccccc2CC(=O)c2ccccc21`, with 100%.
Take `CCc1c2c(nc3ccc(OC(=O)N4CCC(N5CCCCC5)CC4)cc13)-c1cc3c(c(=O)n1C2)COC(=O)[C@]3(O)CC`: the Potency was 0.0105 µM (active).
Take `COc1ccccc1OCC(O)COC(N)=O` (stereo not given): the “viability” value is 119%.
Turning to `Nc1ccc(S(=O)(=O)Nc2ccccn2)cc1`, the “viability” value is 114%.
For the compound `COc1cc2ncnc(Nc3cccc(Cl)c3)c2cc1OC`, the Potency is 23.5 µM (active).
`Nc1[nH]c(=O)ncc1F`: the “viability” value is 121%.
Turning to `C#CCN[C@@H]1CCc2ccccc21`, the “viability” value was 122%.
With `CO[C@@]12[C@H](COC(N)=O)C3=C(C(=O)C(C)=C(N)C3=O)N1C[C@@H]1N[C@@H]12`, the “viability” value was 157%.
As to `CCCc1cc(C(N)=S)ccn1`, the “viability” value was 116%.
As for `Nc1nc(N)c2nc(CNc3ccc(C(=O)NC(CCC(=O)O)C(=O)O)cc3)cnc2n1` (stereo not given), the Potency was 0.0118 µM (active).
The same measure, in the same setting: with `Cc1ccc(S(=O)(=O)N[C@@H](Cc2ccccc2)C(=O)CCl)cc1` the figure was 16.6 µM (active).
Regarding `CC(=O)CC(c1ccccc1)c1c(O)c2ccccc2oc1=O` (stereo not given), the “viability” value was 141%.
Consider `Cc1oc(=O)oc1CN1CCN(c2cc3c(cc2F)c(=O)c(C(=O)O)c2n3C(C)S2)CC1` (stereo not given), for which the “viability” value was 149%.
Regarding `NCCCC(O)(P(=O)(O)O)P(=O)(O)O`, the “viability” value is 105%.
For the compound `CC(C)(C#N)c1cc(Cn2cncn2)cc(C(C)(C)C#N)c1`, the “viability” value was 99.1%.
As for `OC(Cn1cncn1)(Cn1cncn1)c1ccc(F)cc1F`, the “viability” value was 139%.
